Laboratory results taken from PubChem BioAssay.
Inconclusive results are not listed. Active and inactive are the calls of the source.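 The calls were made as follows, unless noted: active = normalized viability below 100% at a tested concentration; inactive = the rest.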

Legend:
[1] = viability loss in pontine glioma line – cell-based, SU-DIPG-XVII, MIPE5.0, CellTiter-Glo, qHTS, dose response (AID 1347060; cut-off not given, nearly all actives have AC50 up to about 26 µM;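 as to AC50: cells exposed to compound for 48 hours before viability readout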); settings: CellTiter-Glo ATP luminescence
[2] = viability loss in pontine glioma line – cell-based, SU-DIPG-XIII, MIPE4.0, CellTiter-Glo, qHTS, dose response (AID 1347061; cut-off not given, nearly all actives have AC50 up to about 37 µM;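 also: cells exposed to compound for 48 hours before readout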); settings: CellTiter-Glo ATP luminescence
[3] = viability loss in pontine glioma line – cell-based, JHH-DIPG-1, MIPE4.0, CellTiter-Glo, qHTS, dose response (AID 1347062; cut-off not given, nearly all actives have AC50 up to about 27 µM;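 as to AC50: cells exposed to compound for two days before readout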); settings: JHH-DIPG-1 viability, CellTiter-Glo ATP luminescence
[4] = viability loss in pontine glioma line – cell-based, SU-DIPG-XIII, MIPE5.0, CellTiter-Glo, qHTS, dose response (AID 1347064; cut-off not given, nearly all actives have AC50 up to about 23 µM;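 as to AC50: cells exposed to compound for 48 hours before the viability read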); settings: CellTiter-Glo ATP luminescence
[5] = viability loss in pontine glioma line – cell-based, SU-DIPG-XXV, MIPE5.0, CellTiter-Glo, qHTS, dose response (AID 1347065; cut-off not given, nearly all actives have AC50 up to about 26 µM;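 also: cells exposed to compound for 48 hours before ATP readout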); settings: CellTiter-Glo ATP luminescence
[6] = JHH-DIPG-1 glioma cell viability, MIPE5.0 library, CellTiter-Glo luminescence, qHTS (AID 1347067; cut-off not given, nearly all actives have AC50 up to about 26 µM;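 also: cells exposed to compound for 48 hours before readout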); settings: JHH-DIPG-1 glioma viability, CellTiter-Glo ATP luminescence
[7] = viability loss with induced miR-34 in A549 – imaging, A549 dox-inducible miR-34, nuclei and caspase counts, primary screen (AID 1347080;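 active = compounds whose cell count with miR-34 switched on is under 0.7 times the count with it off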); settings: A549 miR-34 inducible, Hoechst nuclei count, 48 h
[8] = MELAS cybrid and Rieske KO viability enhancers – cell-based, MELAS cybrids, Rieske KO mouse fibroblasts, CellTiter-Glo, primary screen (AID 1508586;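 active = mean z-score across replicates of 1.96 or higher in either the MELAS or the Rieske mutant cell line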;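 also: z relative to plate mean and SD of compound and empty wells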); settings: low glucose
[9] = growth inhibition of DIPG cells – cell-based, MIPE4.0 library, CellTiter-Glo luminescence, qHTS (AID 1347066; cut-off not given, nearly all actives have AC50 up to about 30 µM;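 also: cells exposed to compound for 48 hours before readout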); settings: SU-DIPG-VI viability, CellTiter-Glo ATP luminescence
[10] = compounds altering HSF1 focus formation in cells – imaging, Selleck Cancer Library (AID 1347162; in the data active = plate-normalised HSF1 focus index below about 0.46); settings: human cells, HSF1 nuclear foci imaging, at 10 µM; SSMD: measured here: HSF1 foci SSMD mean; cell count: measured here: cell number; plate-normalised HSF1 focus index: stronger effect = lower value
[11] = drug combination growth inhibition, ovarian cancer – cell-based, oncology-focused library, rucaparib conditional, profiling panel (AID 1508598); settings: patient-derived ovarian cancer cells, CellTiter-Glo viability, 144 h, stronger effect = lower value
[12] = viability loss in pontine glioma line – cell-based, SU-DIPG-IV, MIPE4.0, CellTiter-Glo, qHTS, dose response (AID 1347063; cut-off not given, nearly all actives have AC50 up to about 30 µM;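 also: compound exposure lasted 48 hours before the viability readout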); settings: CellTiter-Glo ATP luminescence
[13] = growth inhibition of DIPG cells – cell-based, MIPE5.0 library, qHTS (AID 1347068; cut-off not given, nearly all actives have IC50 up to about 30 µM;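 as to IC50: cells exposed to compound for 48 hours before viability readout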); settings: SU-DIPG-XXV viability
[14] = stronger effect = lower value, cell number ratio, induced over uninduced
[15] = measured here: relative caspase fold change +Dox/-Dox
[16] = measured here: total cells with miR-34 induction, stronger effect = lower value
[17] = measured here: total cells without miR-34 induction
[18] = MELAS cybrid survival, CellTiter-Glo 48 h, stronger effect = higher value
[19] = Rieske KO mouse fibroblast survival, CellTiter-Glo 72 h
[20] = at 0.000305 µM, OCI-C5x cells, with rucaparib 10 µM, 100% = cells with rucaparib alone
[21] = at 0.000305 µM, OCI-C5x cells, without rucaparib
[22] = at 0.000305 µM, OCI-P5x cells, with rucaparib 20 µM, 100% = cells with rucaparib alone
[23] = at 0.000305 µM, OCI-P5x cells, without rucaparib
[24] = at 0.00122 µM, OCI-C5x cells, with rucaparib 10 µM, 100% = cells with rucaparib alone
[25] = at 0.00122 µM, OCI-C5x cells, without rucaparib
[26] = at 0.00122 µM, OCI-P5x cells, with rucaparib 20 µM, 100% = cells with rucaparib alone
[27] = at 0.00122 µM, OCI-P5x cells, without rucaparib
[28] = at 0.00488 µM, OCI-C5x cells, with rucaparib 10 µM, 100% = cells with rucaparib alone
[29] = at 0.00488 µM, OCI-C5x cells, without rucaparib
[30] = at 0.00488 µM, OCI-P5x cells, with rucaparib 20 µM, 100% = cells with rucaparib alone
[31] = at 0.00488 µM, OCI-P5x cells, without rucaparib
[32] = at 0.0195 µM, OCI-C5x cells, with rucaparib 10 µM, 100% = cells with rucaparib alone
[33] = at 0.0195 µM, OCI-C5x cells, without rucaparib
[34] = at 0.0195 µM, OCI-P5x cells, with rucaparib 20 µM, 100% = cells with rucaparib alone
[35] = at 0.0195 µM, OCI-P5x cells, without rucaparib
[36] = at 0.0781 µM, OCI-C5x cells, with rucaparib 10 µM, 100% = cells with rucaparib alone
[37] = at 0.0781 µM, OCI-C5x cells, without rucaparib
[38] = at 0.0781 µM, OCI-P5x cells, with rucaparib 20 µM, 100% = cells with rucaparib alone
[39] = at 0.0781 µM, OCI-P5x cells, without rucaparib
[40] = at 0.313 µM, OCI-C5x cells, with rucaparib 10 µM, 100% = cells with rucaparib alone
[41] = at 0.313 µM, OCI-C5x cells, without rucaparib

SMILES: Cc1cc(C(=O)NOCCO)c(Nc2ccc(I)cc2F)n(C)c1=O
- AC50 [1]: 0.166 µM (active)
- AC50 [2]: 0.132 µM (active)
- AC50 [3]: 0.105 µM (active)
- AC50 [4]: 0.132 µM (active)
- AC50 [5]: 0.295 µM (active)
- AC50 [6]: 0.059 µM (active)
- fold change [7, 14]: 1.09 (inactive)
- fold change [7, 15]: 0.434
- cell count [7, 16]: 3770
- cell count [7, 17]: 3450
- z-score [8, 18]: -0.704 (inactive)
- z-score [8, 19]: -1.56

SMILES: O=C(O)CCC1CCC(c2cc(F)ccc2F)(S(=O)(=O)c2ccc(Cl)cc2)CC1 (configuration not stated)
- outcome [1]: inactive
- AC50 [2]: 18.7 µM (active)
- AC50 [3]: 16.6 µM (active)
- outcome [4]: inactive
- AC50 [9]: 6.62 µM (active)
- outcome [6]: inactive
- fold change [7, 14]: 0.867 (inactive)
- fold change [7, 15]: 0.588
- cell count [7, 16]: 8810
- cell count [7, 17]: 10200
- SSMD [10]: 1.51
- cell count [10]: 7050
- plate-normalised HSF1 focus index [10]: 1.09 (inactive)
- z-score [8, 18]: -0.308 (inactive)
- z-score [8, 19]: 0.781
- viability [11, 20]: 114% (inactive)
- viability [11, 21]: 121% (inactive)
- viability [11, 22]: 110% (inactive)
- viability [11, 23]: 108% (inactive)
- viability [11, 24]: 123% (inactive)
- viability [11, 25]: 121% (inactive)
- viability [11, 26]: 113% (inactive)
- viability [11, 27]: 102% (inactive)
- viability [11, 28]: 110% (inactive)
- viability [11, 29]: 120% (inactive)
- viability [11, 30]: 107% (inactive)
- viability [11, 31]: 105% (inactive)
- viability [11, 32]: 115% (inactive)
- viability [11, 33]: 104% (inactive)
- viability [11, 34]: 104% (inactive)
- viability [11, 35]: 104% (inactive)
- viability [11, 36]: 108% (inactive)
- viability [11, 37]: 112% (inactive)
- viability [11, 38]: 102% (inactive)
- viability [11, 39]: 93.6% (active)
- viability [11, 40]: 113% (inactive)
- viability [11, 41]: 113% (inactive)
- viability ([11]; at 0.313 µM, OCI-P5x cells, with rucaparib 20 µM, 100% = cells with rucaparib alone): 99.9% (active)
- viability ([11]; at 0.313 µM, OCI-P5x cells, without rucaparib): 89.3% (active)
- viability ([11]; at 1.25 µM, OCI-C5x cells, with rucaparib 10 µM, 100% = cells with rucaparib alone): 113% (inactive)
- viability ([11]; at 1.25 µM, OCI-C5x cells, without rucaparib): 109% (inactive)
- viability ([11]; at 1.25 µM, OCI-P5x cells, with rucaparib 20 µM, 100% = cells with rucaparib alone): 94.5% (active)
- viability ([11]; at 1.25 µM, OCI-P5x cells, without rucaparib): 87.7% (active)
- viability ([11]; at 5 µM, OCI-C5x cells, with rucaparib 10 µM, 100% = cells with rucaparib alone): 114% (inactive)
- viability ([11]; at 5 µM, OCI-C5x cells, without rucaparib): 107% (inactive)
- viability ([11]; at 5 µM, OCI-P5x cells, with rucaparib 20 µM, 100% = cells with rucaparib alone): 84.8% (active)
- viability ([11]; at 5 µM, OCI-P5x cells, without rucaparib): 76.9% (active)

SMILES: Nc1nc(NCCNc2ncc(-n3ccnc3)c(-c3ccc(Cl)cc3Cl)n2)ccc1[N+](=O)[O-]
- AC50 [1]: 11.8 µM (active)
- outcome [2]: inactive
- AC50 [12]: 5.26 µM (active)
- AC50 [4]: 13.2 µM (active)
- AC50 [5]: 8.33 µM (active)
- AC50 [6]: 11.8 µM (active)
- outcome [13]: inactive

SMILES: CC(C)C[C@H](CC(=O)O)C(=O)N[C@@H](Cc1c[nH]c2ccccc12)C(=O)N[C@@H](C)c1ccccc1
- outcome [1]: inactive
- outcome [2]: inactive
- outcome [3]: inactive
- AC50 [5]: 16.6 µM (active)
- outcome [6]: inactive
- outcome [13]: inactive

SMILES: Cc1ccc(C(C)(O)c2nc3ccccc3s2)c(C)c1 (configuration not stated)
- outcome [1]: inactive
- outcome [2]: inactive
- outcome [3]: inactive
- outcome [4]: inactive
- outcome [9]: inactive
- outcome [6]: inactive
- outcome [13]: inactive

SMILES: CCNC(=O)[C@H]1O[C@@H](n2cnc3c(N)nc(NCCc4ccc(CCC(=O)O)cc4)nc32)[C@H](O)[C@@H]1O
- outcome [1]: inactive
- outcome [2]: inactive
- outcome [3]: inactive
- outcome [5]: inactive
- outcome [9]: inactive
- outcome [6]: inactive
- outcome [13]: inactive

SMILES: CNC(=O)c1ccc2cc(C3(O)CCn4cncc43)ccc2c1 (configuration not stated)
- outcome [1]: inactive
- outcome [2]: inactive
- outcome [3]: inactive
- outcome [4]: inactive
- outcome [9]: inactive
- outcome [6]: inactive
- outcome [13]: inactive
- fold change [7, 14]: 0.927 (inactive)
- fold change [7, 15]: 0.607
- cell count [7, 16]: 8020
- cell count [7, 17]: 8650
- z-score [8, 18]: 0.566 (inactive)
- z-score [8, 19]: -0.147

SMILES: Cc1cnc(-c2cc(N3CCN(C(=O)CCS(C)(=O)=O)CC3)ncc2Cl)c(C)c1
- outcome [1]: inactive
- outcome [2]: inactive
- outcome [12]: inactive
- outcome [4]: inactive
- outcome [5]: inactive
- outcome [9]: inactive
- outcome [6]: inactive
- outcome [13]: inactive
- fold change [7, 14]: 0.856 (inactive)
- fold change [7, 15]: 0.666
- cell count [7, 16]: 8550
- cell count [7, 17]: 10000
- z-score [8, 18]: -0.296 (inactive)
- z-score [8, 19]: 0.28

SMILES: Cc1cc([C@@H](C)Nc2ccccc2C(=O)O)c2nc(N3CCOCC3)cc(=O)n2c1
- AC50 [1]: 16.6 µM (active)
- AC50 [2]: 42.9 µM (active)
- AC50 [12]: 12.1 µM (active)
- AC50 [4]: 14.8 µM (active)
- AC50 [5]: 14.8 µM (active)
- AC50 [9]: 38.2 µM (active)

SMILES: CN(C)C(=O)c1ccc(S(=O)(=O)c2ccc(NC(=O)[C@@](C)(O)C(F)(F)F)c(Cl)c2)cc1
- outcome [1]: inactive
- outcome [2]: inactive
- outcome [3]: inactive
- outcome [6]: inactive

SMILES: CNC(=O)c1c(F)cccc1Nc1nc(Nc2cc3c(cc2OC)CCN3C(=O)CN(C)C)nc2[nH]ccc12
- AC50 [1]: 5.25 µM (active)
- AC50 [2]: 0.235 µM (active)
- AC50 [12]: 2.64 µM (active)
- AC50 [4]: 0.934 µM (active)
- AC50 [5]: 0.661 µM (active)
- AC50 [9]: 0.0833 µM (active)
- AC50 [6]: 3.32 µM (active)
- IC50 [13]: 14.8 µM (active)
- fold change [7, 14]: 0.926 (inactive)
- fold change [7, 15]: 0.874
- cell count [7, 16]: 5320
- cell count [7, 17]: 5750
- z-score [8, 18]: -0.536 (inactive)
- z-score [8, 19]: -0.594

SMILES: Cc1ccc([C@@H]2O[C@H](CO)[C@@H](O)[C@H](O)[C@H]2O)cc1Cc1ccc(-c2ccc(F)cc2)s1
- outcome [1]: inactive
- outcome [2]: inactive
- outcome [3]: inactive
- outcome [4]: inactive
- outcome [9]: inactive
- SSMD [10]: 0.238
- cell count [10]: 7420
- plate-normalised HSF1 focus index [10]: 1.01 (inactive)
- viability [11, 20]: 120% (inactive)
- viability [11, 21]: 109% (inactive)
- viability [11, 22]: 98.8% (active)
- viability [11, 23]: 97.6% (active)
- viability [11, 24]: 120% (inactive)
- viability [11, 25]: 120% (inactive)
- viability [11, 26]: 109% (inactive)
- viability [11, 27]: 93.8% (active)
- viability [11, 28]: 115% (inactive)
- viability [11, 29]: 118% (inactive)
- viability [11, 30]: 108% (inactive)
- viability [11, 31]: 99.4% (active)
- viability [11, 32]: 105% (inactive)
- viability [11, 33]: 108% (inactive)
- viability [11, 34]: 108% (inactive)
- viability [11, 35]: 103% (inactive)
- viability [11, 36]: 114% (inactive)
- viability [11, 37]: 128% (inactive)
- viability [11, 38]: 109% (inactive)
- viability [11, 39]: 102% (inactive)
- viability [11, 40]: 117% (inactive)
- viability [11, 41]: 122% (inactive)
